According to PubChem BioAssay (NCI):
This is part of a sample that, as a whole, favours compounds with a hit. Of some 83,000 tested, about 20% had one in any assay.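 The endpoint reported here, percent growth, reads 100 for growth as untreated, 0 for no net growth and -100 for all cells dead.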 Activity calls are given as the source filed them. The calls were made as follows: active = growth percent below 10; inactive = the rest.

Experiments:
Experiment in all cases: NCI-60 one-dose screen, 48 h (100 = growth as untreated, 0 = no growth, -100 = all killed)
Conditions in all cases: 10 µM unless noted
NCI-H23 lung = test system: NCI-H23 lung
NCI-H226 lung = test system: NCI-H226 lung
NCI-H322M lung = test system: NCI-H322M lung
HOP-62 NSCLC = test system: HOP-62 NSCLC
NCI-H460 lung = test system: NCI-H460 lung
HOP-92 NSCLC = test system: HOP-92 NSCLC
NCI-H522 lung = test system: NCI-H522 lung
A549/ATCC NSCLC = test system: A549/ATCC NSCLC
786-0 renal = test system: 786-0 renal
COLO 205 colon = test system: COLO 205 colon

Measured: growth

CCOC(=O)c1ccc(N2NC(=O)/C(=C/c3ccc([N+](=O)[O-])o3)C2=O)cc1
active: A549/ATCC NSCLC -1.33%
inactive: NCI-H23 lung 108% | NCI-H226 lung 120% | NCI-H322M lung 99.8% | HOP-62 NSCLC 109% | NCI-H460 lung 111% | HOP-92 NSCLC 105% | NCI-H522 lung 60.7% | 786-0 renal 116% | COLO 205 colon 129%

CN(C)CCCn1c(=O)c2ccccc2c2ccccc21
inactive: NCI-H23 lung 76.8% | NCI-H226 lung 87.6% | NCI-H322M lung 98.5% | HOP-62 NSCLC 80.1% | NCI-H460 lung 66.5% | HOP-92 NSCLC 45.5% | NCI-H522 lung 53.1% | A549/ATCC NSCLC 87.2% | 786-0 renal 68.4% | COLO 205 colon 55%

CCOC(=O)/C=C/c1cc2cc(-c3csc4ccccc34)ccc2[nH]1
inactive: NCI-H23 lung 60.6% | NCI-H226 lung 103% | NCI-H322M lung 115% | HOP-62 NSCLC 76.7% | NCI-H460 lung 83.8% | HOP-92 NSCLC 99.7% | NCI-H522 lung 40% | A549/ATCC NSCLC 55.5% | 786-0 renal 82.4% | COLO 205 colon 93.4%

CC(=O)O[C@]1(C(C)=O)CCC2C3C[C@H](C)C4=CC(=O)CC[C@]4(C)C3CC[C@@]21C (stereo not given in full)
inactive: NCI-H23 lung 96.2% | NCI-H226 lung 73.6% | NCI-H322M lung 95.7% | HOP-62 NSCLC 94.6% | NCI-H460 lung 103% | HOP-92 NSCLC 89.9% | NCI-H522 lung 74.8% | A549/ATCC NSCLC 73.3% | 786-0 renal 97.4% | COLO 205 colon 104%

COc1ccc(C(=O)COc2ccc(/C=C3\Oc4ccccc4C3=O)cc2)cc1
inactive: NCI-H23 lung 92.9% | NCI-H226 lung 88% | NCI-H322M lung 108% | HOP-62 NSCLC 90.8% | NCI-H460 lung 102% | HOP-92 NSCLC 75.8% | NCI-H522 lung 63% | A549/ATCC NSCLC 99% | 786-0 renal 98.1% | COLO 205 colon 99.2%

C=C1C(=O)O[C@H]2[C@H]1CC/C(CNC(=O)/C=C/c1ccc(Cl)cc1Cl)=C\CC[C@@]1(C)O[C@@H]21
inactive: NCI-H226 lung 64.2% | NCI-H322M lung 73.9% | HOP-62 NSCLC 17.2% | A549/ATCC NSCLC 20.9%
active: NCI-H23 lung -61.2% | NCI-H460 lung 2.98% | HOP-92 NSCLC -50.8% | NCI-H522 lung -84.2% | 786-0 renal -77.1% | COLO 205 colon -65.5%

c1coc(-c2c3ccc(=[N+]4CCCCC4)cc-3oc3cc(N4CCCCC4)ccc23)c1
active: NCI-H23 lung -84.6% | NCI-H226 lung -86.1% | NCI-H322M lung -85.1% | HOP-62 NSCLC -81.1% | NCI-H460 lung -71.5% | HOP-92 NSCLC -68.1% | NCI-H522 lung -86.4% | A549/ATCC NSCLC -57.9% | 786-0 renal -93.2% | COLO 205 colon -70.1%

O=C1Nc2ccccc2/C1=C/c1cn(C(=O)c2c(Cl)cccc2Cl)c2ccccc12
inactive: NCI-H23 lung 56.9% | NCI-H226 lung 48.2% | NCI-H322M lung 90.4% | HOP-62 NSCLC 88.8% | NCI-H460 lung 71.2% | HOP-92 NSCLC 49.1% | NCI-H522 lung 55.3% | A549/ATCC NSCLC 36.7% | 786-0 renal 57.1% | COLO 205 colon 41.7%

COc1ccc2[nH]c(O)c(/C=c3/cc4c(c(-c5ccc(F)c(OC)c5)n3)=Nc3ccccc3-4)c2c1
active: NCI-H460 lung -21.9% | 786-0 renal -59%
inactive: NCI-H23 lung 61.1% | NCI-H226 lung 90.7% | NCI-H322M lung 89.1% | HOP-62 NSCLC 88.6% | HOP-92 NSCLC 57.5% | NCI-H522 lung 67% | A549/ATCC NSCLC 52.8% | COLO 205 colon 84.8%

CCc1ccccc1-n1c(N)c(C#N)c(-c2ccc(N(C)C)cc2)c(C#N)c1=O
inactive: NCI-H23 lung 96.2% | NCI-H226 lung 98.6% | NCI-H322M lung 86.3% | HOP-62 NSCLC 106% | NCI-H460 lung 96.4% | HOP-92 NSCLC 68.3% | NCI-H522 lung 93.7% | A549/ATCC NSCLC 98.9% | 786-0 renal 93.9% | COLO 205 colon 114%

COc1cc(C2NC(=O)c3ccccc3N2)ccc1OCCCCCOc1c(OC)cc(C2=NOC(c3cc(OC)c(OC)c(OC)c3)C2)cc1OC (stereo not given)
inactive: NCI-H23 lung 59.5% | NCI-H226 lung 71.5% | NCI-H322M lung 103% | HOP-62 NSCLC 95.1% | NCI-H460 lung 63.4% | HOP-92 NSCLC 38.3% | NCI-H522 lung 56.3% | A549/ATCC NSCLC 67.5% | 786-0 renal 95% | COLO 205 colon 108%

Cc1cc(=O)oc2c1ccc1oc(C#N)c(C)c12
inactive: NCI-H23 lung 97.9% | NCI-H226 lung 107% | NCI-H322M lung 98.9% | HOP-62 NSCLC 103% | NCI-H460 lung 108% | HOP-92 NSCLC 82% | NCI-H522 lung 102% | A549/ATCC NSCLC 99.8% | 786-0 renal 84.9% | COLO 205 colon 121%

COc1cc(Cn2ncc3ccc(NC(=O)c4cc5ccccc5oc4=N)cc32)cc(OC)c1OC
inactive: NCI-H23 lung 80.8% | NCI-H226 lung 88.6% | NCI-H322M lung 89.6% | HOP-62 NSCLC 64.9% | NCI-H460 lung 91% | HOP-92 NSCLC 71.9% | NCI-H522 lung 20.3% | A549/ATCC NSCLC 50.7% | 786-0 renal 68% | COLO 205 colon 55.1%

CCc1ccccc1-n1c(-c2ccc(Cl)cc2)cc(-c2ccc(OC)cc2)c(C#N)c1=O
inactive: NCI-H23 lung 102% | NCI-H226 lung 108% | NCI-H322M lung 126% | HOP-62 NSCLC 103% | NCI-H460 lung 99.7% | HOP-92 NSCLC 63.5% | NCI-H522 lung 84.8% | A549/ATCC NSCLC 103% | 786-0 renal 92% | COLO 205 colon 117%

COc1ccc(-c2csc(C3=C(O)CN(CCCN4CCCC4=O)C3=N)n2)cc1OC
inactive: NCI-H23 lung 94.5% | NCI-H226 lung 97.2% | NCI-H322M lung 109% | HOP-62 NSCLC 90.2% | NCI-H460 lung 113% | HOP-92 NSCLC 62.8% | NCI-H522 lung 119% | A549/ATCC NSCLC 91.6% | 786-0 renal 99.3% | COLO 205 colon 106%

Cc1ccc(Nc2nc(N)nc(CSCC(=O)NN)n2)cc1
inactive: NCI-H23 lung 98.8% | NCI-H226 lung 97.8% | NCI-H322M lung 100% | HOP-62 NSCLC 101% | NCI-H460 lung 107% | HOP-92 NSCLC 95.6% | NCI-H522 lung 96.7% | A549/ATCC NSCLC 107% | 786-0 renal 100% | COLO 205 colon 110%

Nc1n[nH]c(-c2cc(Cl)ccc2O)c1-c1ccccc1
inactive: NCI-H23 lung 71.4% | NCI-H226 lung 70.5% | NCI-H322M lung 82.9% | HOP-62 NSCLC 83.6% | NCI-H460 lung 102% | HOP-92 NSCLC 73.1% | NCI-H522 lung 81.8% | A549/ATCC NSCLC 82.3% | 786-0 renal 92.7% | COLO 205 colon 101%

O=C(c1ccc(Nc2nccc(NCCCCNc3ccnc4cc(Cl)ccc34)n2)cc1)N1CCCCC1
active: 786-0 renal 0.767% | COLO 205 colon -58.6%
inactive: NCI-H23 lung 45.3% | NCI-H226 lung 91.3% | NCI-H322M lung 51.3% | HOP-62 NSCLC 69.7% | NCI-H460 lung 12.9% | HOP-92 NSCLC 59.2% | NCI-H522 lung 33.2% | A549/ATCC NSCLC 25.8%

O=[N+]([O-])c1ccc(C2CC(c3ccccc3)=Nc3ccccc3S2)cc1 (stereo not given)
inactive: NCI-H23 lung 94.4% | NCI-H226 lung 118% | NCI-H322M lung 107% | HOP-62 NSCLC 112% | NCI-H460 lung 101% | HOP-92 NSCLC 81% | NCI-H522 lung 94.6% | A549/ATCC NSCLC 105% | 786-0 renal 105% | COLO 205 colon 118%

Cc1ccc2c(c1)Sc1c(ccc3ccccc13)N2
active: HOP-62 NSCLC -2.75%
inactive: NCI-H23 lung 74.7% | NCI-H226 lung 75.4% | NCI-H322M lung 90% | NCI-H460 lung 20.8% | HOP-92 NSCLC 75.3% | NCI-H522 lung 61.3% | A549/ATCC NSCLC 59% | 786-0 renal 18.1% | COLO 205 colon 91.5%

Cc1ccc2nc(C)c(-c3nnc(SCc4ccc(C#N)cc4)o3)n2c1
inactive: NCI-H23 lung 85.3% | NCI-H226 lung 93.5% | NCI-H322M lung 90.7% | HOP-62 NSCLC 97.6% | NCI-H460 lung 102% | HOP-92 NSCLC 104% | NCI-H522 lung 97% | A549/ATCC NSCLC 104% | 786-0 renal 72.2% | COLO 205 colon 116%

CC/C=C/C/C=C/C/C=C/C/C=C/C/C=C/C/C=C/CCC(=O)Nc1ccn([C@@H]2O[C@H](CO)[C@@H](O)C2(F)F)c(=O)n1
inactive: NCI-H322M lung 51.9% | HOP-92 NSCLC 32.1% | NCI-H522 lung 39.8% | A549/ATCC NSCLC 17.6% | COLO 205 colon 11.8%
active: NCI-H23 lung 1.56% | NCI-H226 lung 8.09% | HOP-62 NSCLC 8.82% | NCI-H460 lung 9.01% | 786-0 renal 0.0768%

Cn1c(I)c(C#C[Si](C)(C)C)c(=O)n(C(=O)c2ccccc2)c1=O
active: HOP-92 NSCLC -27.1% | NCI-H522 lung -66.2% | 786-0 renal -66.6% | COLO 205 colon -7.64%
inactive: NCI-H23 lung 51.7% | NCI-H226 lung 79.6% | NCI-H322M lung 94.9% | HOP-62 NSCLC 59.1% | NCI-H460 lung 55.4% | A549/ATCC NSCLC 80%

O=[N+]([O-])c1ccc(N2c3ccncc3Sc3ccncc32)cc1
inactive: NCI-H23 lung 102% | NCI-H226 lung 105% | NCI-H322M lung 105% | HOP-62 NSCLC 104% | NCI-H460 lung 122% | HOP-92 NSCLC 80.2% | NCI-H522 lung 87.8% | A549/ATCC NSCLC 110% | 786-0 renal 107% | COLO 205 colon 111%

O=C1/C(=C2/C=Nc3ccccc32)N(O)c2ccccc21
inactive: NCI-H23 lung 56.8% | NCI-H226 lung 77% | NCI-H322M lung 108% | HOP-62 NSCLC 95.6% | NCI-H460 lung 91.4% | HOP-92 NSCLC 124% | NCI-H522 lung 57.1% | A549/ATCC NSCLC 94.2% | 786-0 renal 104% | COLO 205 colon 104%

Nc1nc(N)c2c(n1)NC(c1ccccc1)C1CCc3ccccc3C1=N2 (stereo not given)
inactive: NCI-H23 lung 39.3% | NCI-H226 lung 53.3% | NCI-H322M lung 64.4% | HOP-62 NSCLC 70.2% | NCI-H460 lung 18.5% | HOP-92 NSCLC 72.2% | NCI-H522 lung 89.9% | A549/ATCC NSCLC 63.4% | 786-0 renal 55.1% | COLO 205 colon 27.6%

COc1cccc(-c2nn(-c3ccccc3)cc2-c2ccnc(NCCCNC(=O)Nc3ccc(Cl)c(Cl)c3)c2)c1
inactive: NCI-H23 lung 15.1% | NCI-H226 lung 47.9% | NCI-H322M lung 24.3% | NCI-H460 lung 18.5%
active: HOP-62 NSCLC -5.99% | HOP-92 NSCLC -11.7% | NCI-H522 lung -37% | A549/ATCC NSCLC 7.3% | 786-0 renal -38.7% | COLO 205 colon -44.7%
